Data on 30 molecules can be found in PubChem BioAssay (NCATS).

Results filed as inconclusive are left out. The source made the active and inactive calls. Unless noted, the call rests on the fitted dose curve; in most records, active means well fitted curve in the direction sought with a large enough effect; inconclusive means small, poorly fitted or top-dose-only effect, or another doubt; inactive means no such curve, though single readings can be large; an effect the other way counts as inactive or inconclusive.

The target of assay [1] is Luciferin 4-monooxygenase (Photinus pyralis) (UniProt P08659). The assay is described as follows: Biochemical firefly luciferase enzyme assay for NPC (AID 624030).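 Further: purified P. pyralis luciferase at 10 nM with luciferin and ATP substrate; nearly all actives have a fitted effect of over 70% in size.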 Conditions: purified P. pyralis luciferase, luminescence, 5 min; series mostly up to 58.6 µM. The gist of the method:
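Counter-screen for direct inhibition of the luciferase enzyme by approved-drug library compounds, run at 10 nM enzyme in 50 mM Tris acetate (final). Luminescence was read within 5 min of enzyme-buffer addition and normalized to PTC124 versus DMSO (0%).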

A short description of assay [2]: S16 Schwann cell viability assay (CellTiter-Glo assay) (AID 624031).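 Further: native untransfected S16 rat Schwann cells; cellular ATP luminescence as a viability measure; nearly all actives have a fitted effect of over 70% in size.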 Conditions: S16 rat Schwann cells viability, 24 h; series mostly up to 57.5 µM. The gist of the method: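 Cells were seeded at 500-750 per well in phenol red-free DMEM with 10% FBS and left overnight. Compounds or DMSO were pinned in, incubation ran 24 h at 37 °C/5% CO2, then CellTiter-Glo reagent was added and luminescence measured.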
A general note: In ATP-based viability assays light output follows the ATP content of the culture.

The nature of assay [3]: S16 Schwann cell PMP22 intronic element firefly luciferase assay (AID 624032). Further: nearly all actives have a fitted effect of over 30% in size. Further: potency means the concentration at half of the fitted maximal effect. Conditions: S16 rat Schwann cells, PMP22 element FLuc, 24 h; series mostly up to 57.5 µM. The gist of the method: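 Rat S16 Schwann cells stably carrying a PMP22 intronic element-driven Fluc reporter were seeded overnight, then exposed to compounds for 24 h at 37 °C. Luminescence was normalized to PTC124 (positive control) and DMSO (0% activity).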

Assay [4] in a line: qHTS of Trypanosoma Brucei Inhibitors: LOPAC Validation (AID 624147). Particulars: purified enzyme assay, luminescence, 45 min; series mostly up to 57.5 µM. The gist of the method: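 Quantitative HTS: titrated library compounds versus trypanosomal pyruvate kinase in TEA buffer (pH 7.2) containing KCl, MgCl2, BSA and Tween-20. Reactions were initiated with ADP, 130 uM final. Kinase-Glo Plus luminescence was read after 45 min at RT.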

In assay [5] the target is Glucagon-like peptide 1 receptor (Homo sapiens) (UniProt P43220). Briefly: qHTS of GLP-1 Receptor Agonists: LOPAC Validation (AID 624148).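 Further: higher luminescence signal means agonism.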 Conditions: GLP-1R agonist cell assay; series mostly up to 46.1 µM. The gist of the method:
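HEK293 cells stably co-expressing a cAMP-responsive luciferase reporter and a hypersensitive GLP-1R were plated 12 h at 37 °C and exposed to compounds for 4-6 hr at 37 °C, 5% CO2. Luminescence was read 12 min after adding detection reagent.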

A short description of assay [6]: qHTS of Nrf2 Activators: LOPAC Validation (AID 624149). Particulars: Nrf2/ARE reporter cell assay; series mostly up to 46.1 µM. The gist of the method: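 Luciferase signal from ARE activation, read with Steady-Glo after 30 min at room temperature. Compounds were pin-transferred onto AREc32_Fluc cells (1000/well, OPTI-MEM/5% FBS, seeded overnight) and left 24 hr at 37 deg C.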
In general terms: In qHTS, concentration-response curves come from the screen itself.

Assay [7] deals with Glutaminase kidney isoform, mitochondrial (Homo sapiens) (UniProt O94925). The assay is described as follows: qHTS for Inhibitors of Glutaminase (GLS): LOPAC Validation (AID 624146). Further: nearly all actives have a fitted effect of over 60% in size. Further: potency means the concentration at half of the fitted maximal effect. Conditions: glutaminase enzyme activity inhibition; series mostly up to 46.1 µM. Summed up: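 Glutamate formation by hKGA was monitored fluorometrically using coupled glutamate oxidase, HRP and Amplex Red. Substrate was added as 1 mM L-glutamine solution; incubation was 30 min at RT after an initial read.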

Assay [8] in a line: S16 Schwann cell PMP22 intronic element beta-lactamase assay (AID 624044; calls by dose curve; further: nearly all actives have a fitted effect of over 15% in size). Conditions: S16 rat Schwann cells, PMP22 element beta-lactamase FRET, 24 h; series mostly up to 38.3 µM. Summed up: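 Beta-lactamase reporter under a PMP22 intronic regulatory element in stable S16 rat Schwann cells; 24 h compound exposure. 460 nm blue signal normalized between DMSO (0%) and potassium clavulanate, with 535 nm FRET tracking viability; curves classed by r2 and response.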

Glutaminase kidney isoform, mitochondrial (Homo sapiens), sequence (O94925 whole entry, looked up, canonical isoform): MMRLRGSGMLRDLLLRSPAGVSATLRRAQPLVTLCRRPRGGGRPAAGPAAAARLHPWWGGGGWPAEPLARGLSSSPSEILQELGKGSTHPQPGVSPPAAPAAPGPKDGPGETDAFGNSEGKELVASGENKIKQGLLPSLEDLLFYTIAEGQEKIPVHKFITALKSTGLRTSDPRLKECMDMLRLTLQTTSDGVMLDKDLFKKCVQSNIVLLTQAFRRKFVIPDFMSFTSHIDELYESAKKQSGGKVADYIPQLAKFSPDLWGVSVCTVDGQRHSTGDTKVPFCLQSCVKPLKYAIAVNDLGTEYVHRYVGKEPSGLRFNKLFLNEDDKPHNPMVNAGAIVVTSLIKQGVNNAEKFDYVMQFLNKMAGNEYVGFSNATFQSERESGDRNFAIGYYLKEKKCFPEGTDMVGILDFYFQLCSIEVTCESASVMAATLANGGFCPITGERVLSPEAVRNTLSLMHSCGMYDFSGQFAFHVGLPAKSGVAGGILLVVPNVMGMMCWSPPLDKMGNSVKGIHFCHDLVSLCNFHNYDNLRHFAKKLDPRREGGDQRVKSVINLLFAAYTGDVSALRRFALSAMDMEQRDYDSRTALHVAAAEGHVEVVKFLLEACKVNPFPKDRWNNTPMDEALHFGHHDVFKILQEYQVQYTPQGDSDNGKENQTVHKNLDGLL
Glucagon-like peptide 1 receptor (Homo sapiens), sequence (P43220 whole entry, looked up): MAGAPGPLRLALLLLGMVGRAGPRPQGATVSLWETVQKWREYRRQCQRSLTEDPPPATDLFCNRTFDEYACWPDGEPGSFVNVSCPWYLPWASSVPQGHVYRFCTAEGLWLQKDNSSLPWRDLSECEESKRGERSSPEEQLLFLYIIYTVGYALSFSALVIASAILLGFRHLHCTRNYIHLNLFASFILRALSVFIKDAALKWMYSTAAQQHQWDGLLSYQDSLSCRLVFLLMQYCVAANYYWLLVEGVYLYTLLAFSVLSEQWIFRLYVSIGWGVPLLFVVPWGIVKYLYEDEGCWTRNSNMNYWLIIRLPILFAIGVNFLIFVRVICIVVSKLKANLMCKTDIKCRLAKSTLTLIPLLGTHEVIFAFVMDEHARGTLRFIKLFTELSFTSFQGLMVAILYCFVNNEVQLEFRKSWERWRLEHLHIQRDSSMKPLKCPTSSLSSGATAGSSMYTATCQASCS
Luciferin 4-monooxygenase (Photinus pyralis), sequence (P08659 whole entry, looked up): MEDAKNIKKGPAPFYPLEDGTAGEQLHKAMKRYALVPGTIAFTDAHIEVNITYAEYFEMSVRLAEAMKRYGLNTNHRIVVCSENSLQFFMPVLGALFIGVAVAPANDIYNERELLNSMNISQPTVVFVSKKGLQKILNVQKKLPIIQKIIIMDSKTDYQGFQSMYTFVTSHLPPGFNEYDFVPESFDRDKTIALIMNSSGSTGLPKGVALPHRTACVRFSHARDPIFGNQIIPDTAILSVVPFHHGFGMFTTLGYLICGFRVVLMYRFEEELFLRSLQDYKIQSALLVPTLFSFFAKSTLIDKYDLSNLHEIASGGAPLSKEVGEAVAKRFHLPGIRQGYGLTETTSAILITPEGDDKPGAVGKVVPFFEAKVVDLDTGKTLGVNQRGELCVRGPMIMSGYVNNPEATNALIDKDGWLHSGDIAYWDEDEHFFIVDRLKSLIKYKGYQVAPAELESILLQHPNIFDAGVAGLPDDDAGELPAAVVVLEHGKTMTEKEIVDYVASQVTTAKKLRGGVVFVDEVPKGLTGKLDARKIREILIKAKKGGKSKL

For `CC1OC1P(=O)(O)O` (stereo unspecified), the Potency result in assay [1], in assay [2], in assay [3] and in assay [4] was “inactive” in each case. Also, the call in assay [5] and in assay [6] was inactive.
Take `NC(=O)C(c1ccccc1)(c1ccccc1)[C@@H]1CCN(CCc2ccc3c(c2)CCO3)C1`: the Potency result in assay [1] and in assay [2] was “inactive” throughout.
Consider `CN(C)CCC(c1ccc(Cl)cc1)c1ccccn1` (stereo unspecified), for which the Potency result in assay [1], in assay [7] and in assay [4] was “inactive” throughout. Also, the molecule was called inactive in assay [5] and in assay [6].
Take `CNC(=O)[C@H]1O[C@@H](n2cnc3c(NCc4ccc(N)cc4)ncnc32)[C@H](O)[C@@H]1O`: the Potency entry in assay [7] and in assay [4] was “inactive” in each case. Moreover, the outcome in assay [5] and in assay [6] was inactive.
With `O=C(/C=C/c1ccccc1)NCCO`, the Potency entry in assay [2], in assay [3] and in assay [8] was “inactive” each time.
Take `CCCC1(C)C(C#N)(C#N)C1(C#N)C#N`: the Potency entry in assay [7] and in assay [4] was “inactive” each time. For the same molecule, the outcome in assay [5] and in assay [6] was inactive.
Take `CC(N)C(=O)OC(C)(C)Cc1ccc(Cl)cc1` (stereo unspecified): the Potency entry in assay [1], in assay [2], in assay [3], in assay [8], in assay [7] and in assay [4] was “inactive” in each case. The outcome in assay [5] and in assay [6] was inactive.
Turning to `CCN(CC)c1ncnc2c1ncn2[C@@H]1O[C@H](COP(=O)(O)OP(=O)(O)C(Br)(Br)P(=O)(O)O)[C@@H](O)[C@H]1O`, the Potency entry in assay [7] and in assay [4] was “inactive” throughout. Besides, the call in assay [5] and in assay [6] was inactive.
For `O=C1NC(=O)/C(=C/c2ccc3nccnc3c2)S1`, the Potency entry in assay [7] and in assay [4] was “inactive” throughout. Further, the result in assay [5] and in assay [6] was inactive.
For `CCCCCCCCc1ccc(-c2ccc(C(=O)O)cc2)cc1`, the Potency result in assay [7] and in assay [4] was “inactive” throughout. In addition, the molecule was called inactive in assay [5] and in assay [6].
On to `CC(COc1ccc(/C=C/c2ccccc2)cc1)[N+](C)(C)C` (stereo unspecified), for which the Potency entry in assay [7] and in assay [4] was “inactive” throughout. Further, the molecule was classed as inactive in assay [5] and in assay [6].
With `CC1(C)[C@@H](O)CC[C@]2(C)[C@H]3C(=O)C=C4[C@@H]5C[C@@](C)(C(=O)O)CC[C@]5(C)CC[C@@]4(C)[C@]3(C)CC[C@@H]12`, the Potency result in assay [1], in assay [2] and in assay [8] was “inactive” each time. Also, in assay [3], the Potency is 8.09 µM (active).
Take `COC(=O)C1=C(C)NC(C)=C(C(=O)OCC(C)=O)C1c1ccccc1[N+](=O)[O-]` (stereo unspecified): in assay [1], the Potency entry was “inactive”.
`COc1ccc2c(c1)CCC1C2CC[C@@]2(C)C1CC[C@@H]2NCCCCCCN1C(=O)CCC1=O` (stereo partly specified): the Potency entry in assay [7] and in assay [4] was “inactive” throughout. Further, the result in assay [5] and in assay [6] was inactive.
For `CC[C@@H](C)[C@H]1O[C@]2(CC[C@H]1C)C[C@@H]1C[C@@H](CC=C(C)[C@@H](O[C@H]3C[C@H](OC)[C@@H](O[C@H]4C[C@H](OC)[C@@H](O)[C@H](C)O4)[C@H](C)O3)[C@@H](C)C=CC=C3CO[C@@H]4[C@H](O)C(C)=C[C@@H](C(=O)O1)[C@]34O)O2`, the Potency entry in assay [7] and in assay [4] was “inactive” in each case. The outcome in assay [5] and in assay [6] was inactive.
Regarding `Cc1nc2sccn2c(=O)c1CCN1CCC(=C(c2ccccc2)c2ccc(F)cc2)CC1`, the Potency entry in assay [7] and in assay [4] was “inactive” in each case. The call in assay [5] and in assay [6] was inactive.
Consider `COc1cc(/C=C/C(=O)CC(=O)/C=C/c2ccc(O)c(OC)c2)ccc1O`, for which the Potency entry in assay [2] and in assay [8] was “inactive” throughout. The Potency in assay [3] is 20.3 µM (active).
In the case of `O=C1CN(/N=C/c2ccc(-c3ccc([N+](=O)[O-])cc3)o2)C(=O)N1`, the Potency result in assay [1], in assay [2], in assay [3] and in assay [8] was “inactive” in each case.
Turning to `O=C(CCN1CCN(CCO)CC1)N1c2ccccc2Sc2ccc(C(F)(F)F)cc21`, the Potency result in assay [1], in assay [2] and in assay [8] was “inactive” in each case.
For the molecule `Cn1ncc(S(=O)(=O)Cc2ccccc2)c(Br)c1=O`, the Potency result in assay [7] and in assay [4] was “inactive” each time. In assay [5], the result was inactive.
In the case of `CN1[C@@H]2CC[C@H]1CC(OC(=O)C(CO)c1ccccc1)C2` (stereo partly specified), the Potency entry in assay [2], in assay [3] and in assay [8] was “inactive” in each case.
Consider `Cc1cc2c(cc1Cl)N(C(=O)Nc1ccc(Oc3cccnc3C)nc1)CC2`, for which the Potency entry in assay [7] and in assay [4] was “inactive” throughout. The call in assay [5] and in assay [6] was inactive.
With `CCCCCC(O)c1cccc(OCc2ccc3ccccc3n2)c1` (stereo unspecified), the Potency entry in assay [7] and in assay [4] was “inactive” in each case. In addition, the molecule was called inactive in assay [5] and in assay [6].
On to `COC(=O)c1c(C)[nH]c(C)c1C(=O)c1ccccc1Cc1ccccc1`, for which the Potency entry in assay [7] and in assay [4] was “inactive” each time. The call in assay [5] and in assay [6] was inactive.
With `Cc1ccc(S(=O)(=O)/C=C/C#N)cc1`, the Potency in assay [7] is 12.6 µM (active). The molecule was called inactive in assay [5] and in assay [6].
`O=C(c1ccc(Cl)cc1)N1CCN(c2ccc([N+](=O)[O-])c3ncccc23)CC1`: the Potency entry in assay [7] and in assay [4] was “inactive” each time. Further, the molecule was called inactive in assay [5] and in assay [6].
For the molecule `Nc1ncnc2c1ncn2[C@@H]1O[C@H](COP(=O)(O)OP(=O)(O)OP(=O)(O)OP(=O)(O)OC[C@@H]2O[C@H](n3cnc4c(N)ncnc43)[C@@H](O)[C@H]2O)[C@@H](O)[C@H]1O`, the Potency entry in assay [7] and in assay [4] was “inactive” each time. Besides, the outcome in assay [6] was inactive.
For the molecule `C[N+](C)(C)CC(=O)[O-]`, in assay [4], the Potency result is “inactive”.
Consider `C=C[C@@H]1CN2CC[C@@H]1C[C@H]2[C@H](O)c1ccnc2ccc(OC)cc12`, for which the Potency entry in assay [7] and in assay [4] was “inactive” in each case. In assay [6], the result was inactive.
In the case of `NS(=O)(=O)C#Cc1ccccc1`, the Potency result in assay [7] and in assay [4] was “inactive” in each case. Also, the molecule was called inactive in assay [5] and in assay [6].
